Data from PubChem BioAssay (NCI).
This is part of a sample that, as a whole, favours compounds with a hit. Of some 79,000 tested, about 15% had one in any assay. Unmarked numbers belong to inactive results. Calls of active or inactive are those of the source. Cut-off read from the data, not from the text of the source: active = growth inhibition above about 70%; inactive = the rest.

Experiments:
[1] = NCI Yeast Anticancer Drug Screen. Data for the rad50 strain (AID 155);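 note: 0% = growth of vehicle-only cultures of the same strain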; settings: S. cerevisiae rad50 strain growth inhibition; at 50.0 µM; active compounds read high
Summary of the method: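 Compounds were tested on a yeast strain with an engineered DNA damage repair alteration; the reported value is growth inhibition normalised to vehicle treatment.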

[2] = NCI Yeast Anticancer Drug Screen. Data for the mec2-1 strain (AID 157); settings: S. cerevisiae mec2-1 strain, at 50.0 µM, active compounds read high
Summary of the method: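 Growth inhibition is read against vehicle-treated controls after compound exposure of the mec2-1 yeast strain, which is defective in DNA damage repair or cell cycle control.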

[3] = NCI Yeast Anticancer Drug Screen. Data for the sgs1 mgt1 strain (AID 161);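 note: 0% = growth of cultures given vehicle only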; settings: S. cerevisiae sgs1 mgt1 strain, at 50.0 µM, active compounds read high
Summary of the method: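 Growth of a repair-deficient yeast mutant was monitored after compound treatment and expressed as inhibition relative to vehicle-treated cultures.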

[4] = NCI Yeast Anticancer Drug Screen. Data for the cln2 rad14 strain (AID 165);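 note: 0% = growth equal to vehicle treated cultures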; settings: S. cerevisiae cln2 rad14 strain, at 50.0 µM, active compounds read high
Summary of the method: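 Growth inhibition, relative to vehicle-treated controls, is the read-out. The test organism is a yeast strain with defined genetic alterations, cln2 rad14.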

[5] = NCI Yeast Anticancer Drug Screen. Data for the bub3 strain (AID 167); settings: S. cerevisiae bub3 mutant strain, at 50.0 µM, active compounds read high
Summary of the method: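 Growth of a checkpoint-deficient yeast mutant is measured after compound exposure. Values represent inhibition relative to vehicle.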

[6] = NCI Yeast Anticancer Drug Screen. Data for the mlh1 rad18 strain (AID 175); settings: S. cerevisiae mlh1 rad18 strain growth inhibition; at 50.0 µM; active compounds read high
Summary of the method: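 Cells of a genetically altered yeast strain, deficient in DNA damage repair, were treated with compound. Their growth was then compared with that of vehicle-treated cultures to give inhibition.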

| Compound | growth inhibition [1] | growth inhibition [2] [%] | growth inhibition [3] [%] | growth inhibition [4] | growth inhibition [5] [%] | growth inhibition [6] |
| --- | --- | --- | --- | --- | --- | --- |
| N#CC1(OC2OC(CO)C(O)C(O)C2O)C=CCC1 (stereo unspecified) | 8.1% | -33 | 4.45 | -7.45% | -12.9 | -3.05% |
| COc1ccc2c3c([nH]c2c1)C(C)N(S(=O)(=O)c1ccccc1)CC3 (stereo unspecified) | -8.1% | -0.9 | -2.65 | -4.9% | 8.45 | 5.7% |
| CCN(CC)CCOc1cc(C(C)C)ccc1C | 76% (active) | 63.5 | 63.5 | 76.2% (active) | 40.5 | 78.2% (active) |
| COc1cc(Nc2nc3ccc(C(F)(F)F)cc3nc2-c2ccccc2)cc(OC)c1OC | 0.05% | 4.2 | -36 | -12.2% | -9.3 | -22.9% |
| Cc1ccnc(NCc2ccccn2)c1 | 6.7% | 3.85 | 17.4 | -0.15% | 1.3 | -1.5% |
| CN1C/C(=C\c2ccco2)c2nc(N)nc(-c3ccco3)c2C1 | -6.15% | -3.35 | 8.9 | 35.5% | 6.85 | -4.15% |
| CCNc1nc(C)nc2c1cnn2-c1ccc(C)cc1 | 6.25% | -3.4 | 25.3 | -27.5% | -21.8 | 7.25% |
| COc1ccc(NC(=O)CC(=O)n2nc(C)c(N=Nc3ccccc3C(=O)O)c2C)cc1 | 8.6% | 10.6 | -6.05 | -42.5% | -1.35 | 15.3% |
| O=CC(=O)c1cccc([N+](=O)[O-])c1 | 3.55% | 7.75 | -3.6 | 11.4% | -29.2 | 10.4% |
| NC1CC(=O)c2sccc21 (stereo unspecified) | 9.8% | 2.15 | 16.8 | 9.2% | 17.8 | 1.25% |
| CC(=O)Nc1ccc(/C=C/C(=O)O)cc1 | -38.6% | -30.6 | -21.7 | -6.05% | -31.2 | -30.8% |
| COc1ccc(OC)c(CCCC(=O)O)c1 | 9.6% | 7.65 | 2.7 | 4.35% | 2.05 | -8.7% |
| CCCCCCC1(C)CCC(=O)O1 (stereo unspecified) | 15.3% | 8.45 | 6.2 | -6.25% | -5.9 | 14.4% |
| CCOC(=O)c1ccc2c3c(ccc([N+](=O)[O-])c13)CC2 | -7% | -6.25 | -14 | -1.9% | 18.5 | -8.35% |
| CNc1c(F)cc(C#N)cc1F | 12.1% | 11.1 | 1.75 | 3.8% | 0.75 | 10.8% |
| O=C(NC1C2CC3CC(C2)CC1C3)c1cc(/C=C/c2ccccc2)[nH]c(=S)n1 (stereo unspecified) | 15.1% | 2.35 | 13.1 | 12.2% | -2.25 | 14.3% |
| CC1=CN2C(c3ccc(Cl)cc3)=NON(c3ccc(C)cn3)C2C=C1 (stereo unspecified) | -21.6% | -4.75 | 0.65 | -50.8% | 5.25 | 8.35% |
| C[N+]1(C)N=C([O-])N(c2ccccc2F)C1=O | 7.15% | -7.35 | 2.7 | -17.1% | -2.15 | -0.7% |
| CO/C(=N\N=C\c1cccc(C(F)(F)F)c1)c1ccncc1 | 27.3% | 6.4 | -2.2 | -6.05% | 5.1 | 12.2% |
| OC1CCC(C2CCCCC2)CC1 (stereo unspecified) | -8.5% | -8.05 | -2.65 | 6.8% | -14.3 | -8.65% |
| COc1cc2c(cc1C/C=C/c1cc(OC)c(OC)c(OC)c1)OCO2 | -1.95% | -3.1 | 22.8 | -1.65% | 8.55 | 12.2% |
